Results published in PubChem BioAssay (Tox21).
“And” between values parts separate entries of the source, which are not always exact repeats. Identical values can stand only once. Values without a mark were called inactive. Results filed as inconclusive are left out. A call without a number means that no potency is given here. The source made the active and inactive calls. Calls follow the shape of the dose curve; as a rule, active = well fitted curve in the direction sought with a large enough effect in the repeat runs; inconclusive = weak or mixed curves; inactive = no such curve, though single readings can be large; an effect the other way counts as inactive or inconclusive.

Experiments:
[1] = Caspase-3/7 induction in CHO-K1 cells by small molecules, qHTS cell viability counter screen (AID 1346979); settings: CellTiter-Fluor fluorescence, 17 h; series mostly up to 92.4 µM; also: nearly all actives have a fitted effect of over 35% in size; also: potency is read from the fitted curve at half-maximal effect
Summary of the method: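 In the same wells as the caspase read, viability of compound-treated wild-type CHO-K1 cells was assessed using CellTiter-Fluor, added after 16hr at 37C and measured by fluorescence following 1hr further incubation.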

[2] = Caspase-3/7 induction in CHO-K1 cells by small molecules, qHTS assay (AID 1346980); settings: CHO-K1 caspase-3/7 induction, Caspase-Glo luminescence, 17 h; series mostly up to 92.4 µM; also: nearly all actives have a fitted effect of over 15% in size
Summary of the method: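 Wild-type cells were seeded at 1,500 per well and settled 5 hr at 37 C, 5% CO2, then exposed to DMSO-dissolved compounds for 17 hr. Caspase-Glo 3/7 reagent was added, and luminescence was read after 30min at room temperature.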

[3] = Caspase-3/7 induction in HepG2 cells by small molecules, qHTS cell viability counter screen (AID 1346981); settings: CellTiter-Fluor fluorescence, 17 h; series mostly up to 92.4 µM; also: nearly all actives have a fitted effect of over 30% in size; also: potency is read from the fitted curve at half-maximal effect
Summary of the method: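 HepG2, WT, 2,000 cells/well; 5 hr pre-incubation 37 C/5% CO2; compound pin-transferred from DMSO; 16 hr exposure; CellTiter-Fluor, 1 hr; fluorescence read.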

[4] = target: Nuclear receptor subfamily 1 group I member 2 (Homo sapiens) (UniProt O75469); assay: Human pregnane X receptor (PXR) small molecule agonists, qHTS assay (AID 1346982); settings: PXR-Luc HepG2, CYP3A4 luciferase reporter, 24 h; series mostly up to 92.4 µM; also: nearly all actives have a fitted effect of over 35% in size; also: potency is read from the fitted curve at half-maximal effect
Summary of the method: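 Luciferase signal from ONE-Glo (30 min, room temperature) measured activation of hPXR-driven CYP3A4 reporter expression in PXR-Luc HepG2 cells treated with compounds for 24 hr at 37 C.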

[5] = target: Nuclear receptor subfamily 1 group I member 2 (Rattus norvegicus) (UniProt Q9R1A7); assay: Rat pregnane X receptor (rPXR) activation by small molecules, qHTS assay (AID 1346983); settings: rPXR luciferase reporter cells, One-Glo luminescence, 24 h; stronger effect = higher value; also: nearly all actives have a fitted effect of over 20% in size
Summary of the method: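 Cell-based rPXR luciferase reporter assay, 2,000 cells per well, rested 5hr at 37 C before compound addition in DMSO, then 24 hr at 37 C. One-Glo reagent was added and luminescence read after 30 min at room temperature.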

[6] = target: Nuclear receptor subfamily 1 group I member 2 (Homo sapiens) (UniProt O75469); assay: CYP3A4 induction through human pregnane X receptor (PXR) by small molecules, qHTS assay (AID 1346984); settings: DPX-2 HepG2 PXR, CYP3A4-luciferin luminescence, 24 h; series mostly up to 46.1 µM; also: nearly all actives have a fitted effect of over 40% in size
Summary of the method: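 Luminescence readout: luciferase signal after One-Glo (30 min, room temperature), following 3 h at 37C with 3uM final Luciferin-IPA P450 substrate. Cells were DPX-2 (HepG2, PXR/CYP3A4-luc co-transfected) dosed for 24 h.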

[7] = target: Nuclear receptor subfamily 1 group I member 2 (Homo sapiens) (UniProt O75469); assay: Human pregnane X receptor (PXR) activation by small molecules, qHTS assay (AID 1346985); settings: DPX-2 HepG2 CYP3A4-luciferase, 24 h; series mostly up to 38.3 µM; also: nearly all actives have a fitted effect of over 40% in size
Summary of the method: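 DPX-2 cells (HepG2 co-transfected with a PXR response element and a CYP3A4-promoter luciferase construct) were seeded at 2,000 per well, rested 5 hr at 37C, then exposed to DMSO-dissolved compounds for 24 hr. Activation was read as luciferase luminescence.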

[8] = target: Cytochrome P450 2D6 (Homo sapiens) (UniProt P10635); assay: Cytochrome P450 Family 2 Subfamily D Member 6 (CYP2D6) small molecule antagonists: luciferase reporter qHTS assay (AID 1671196); settings: P450-Glo CYP2D6 enzyme assay, luciferin luminescence, 1 h; series mostly up to 115 µM; also: nearly all actives have a fitted effect of over 50% in size; also: potency is read from the fitted curve at half-maximal effect
Summary of the method: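 Read-out is luminescence from luciferin formed by CYP2D6 turnover of a proluciferin substrate, recorded as relative luminescence units. Reactions ran 1 h at room temperature after NADPH regeneration solution was added.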

[9] = target: Cytochrome P450 2C19 (Homo sapiens) (UniProt P33261); assay: Cytochrome P450 Family 2 Subfamily C Member 19 (CYP2C19) small molecule antagonists: luciferase reporter qHTS assay (AID 1671197); settings: P450-Glo CYP2C19 enzyme, luciferin luminescence, 1 h; series mostly up to 115 µM; also: nearly all actives have a fitted effect of over 65% in size; also: potency is read from the fitted curve at half-maximal effect
Summary of the method: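 Enzyme-substrate mix with proluciferin substrate (P450-Glo CYP2C19 system) preincubated with compounds 10 min at room temperature; NADPH regeneration solution added, 37C for 1 h; detection reagent stops reaction, luminescence read after 20 min. Ketoconazole positive control.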

[10] = target: Cytochrome P450 2C9 (Homo sapiens) (UniProt P11712); assay: Cytochrome P450 Family 2 Subfamily C Member 9 (CYP2C9) small molecule antagonists: luciferase reporter qHTS assay (AID 1671198); settings: P450-Glo CYP2C9 enzyme assay, luciferin luminescence; series mostly up to 115 µM; also: nearly all actives have a fitted effect of over 50% in size; also: potency is read from the fitted curve at half-maximal effect
Summary of the method: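 CYP2C9 activity was measured with a P450-Glo proluciferin substrate. Enzyme–substrate mix was held with compound for 10 min at room temperature, then NADPH regeneration solution was added for 1 h at 37C. Luciferin product was read as luminescence.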

Chain of Cytochrome P450 2D6 (Homo sapiens) (P10635 whole entry, looked up): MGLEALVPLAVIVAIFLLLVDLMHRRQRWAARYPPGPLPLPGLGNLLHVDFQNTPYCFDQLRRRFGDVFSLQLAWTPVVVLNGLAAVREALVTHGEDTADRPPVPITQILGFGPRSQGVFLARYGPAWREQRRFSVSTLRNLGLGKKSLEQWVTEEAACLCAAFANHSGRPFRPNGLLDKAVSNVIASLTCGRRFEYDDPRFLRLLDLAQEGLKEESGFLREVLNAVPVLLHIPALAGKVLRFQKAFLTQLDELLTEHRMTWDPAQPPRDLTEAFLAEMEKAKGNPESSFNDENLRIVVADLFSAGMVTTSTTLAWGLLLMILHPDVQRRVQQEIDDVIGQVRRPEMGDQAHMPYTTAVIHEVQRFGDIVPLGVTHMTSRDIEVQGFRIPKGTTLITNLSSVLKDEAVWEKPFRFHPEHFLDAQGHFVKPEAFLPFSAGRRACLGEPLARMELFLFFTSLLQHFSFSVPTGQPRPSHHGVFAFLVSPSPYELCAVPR
Chain of Nuclear receptor subfamily 1 group I member 2 (Homo sapiens) (O75469 whole entry, looked up): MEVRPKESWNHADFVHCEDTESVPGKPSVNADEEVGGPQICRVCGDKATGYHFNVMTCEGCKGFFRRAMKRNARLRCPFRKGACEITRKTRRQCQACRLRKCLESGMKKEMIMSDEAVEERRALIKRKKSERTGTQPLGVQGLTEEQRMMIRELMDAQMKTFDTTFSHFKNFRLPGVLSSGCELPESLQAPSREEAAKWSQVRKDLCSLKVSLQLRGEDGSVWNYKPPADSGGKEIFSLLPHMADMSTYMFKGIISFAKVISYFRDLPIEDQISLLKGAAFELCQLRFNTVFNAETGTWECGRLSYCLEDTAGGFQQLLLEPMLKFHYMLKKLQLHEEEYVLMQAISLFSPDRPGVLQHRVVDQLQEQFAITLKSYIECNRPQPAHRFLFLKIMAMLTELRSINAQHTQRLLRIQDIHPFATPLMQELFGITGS
Chain of Cytochrome P450 2C9 (Homo sapiens) (P11712 whole entry, looked up): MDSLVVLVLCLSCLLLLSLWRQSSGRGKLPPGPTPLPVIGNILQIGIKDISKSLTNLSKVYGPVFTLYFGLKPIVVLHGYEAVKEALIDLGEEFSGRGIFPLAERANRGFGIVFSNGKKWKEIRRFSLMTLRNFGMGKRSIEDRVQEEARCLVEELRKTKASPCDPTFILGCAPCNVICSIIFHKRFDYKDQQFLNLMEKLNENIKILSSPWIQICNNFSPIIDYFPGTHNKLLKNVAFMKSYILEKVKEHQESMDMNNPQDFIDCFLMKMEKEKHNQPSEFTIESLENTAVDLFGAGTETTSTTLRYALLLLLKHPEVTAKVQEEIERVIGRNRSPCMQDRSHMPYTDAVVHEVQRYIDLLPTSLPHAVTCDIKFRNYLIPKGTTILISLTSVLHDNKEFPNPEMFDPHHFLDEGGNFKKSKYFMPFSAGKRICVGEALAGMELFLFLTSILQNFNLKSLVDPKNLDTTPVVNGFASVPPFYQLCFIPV
Chain of Cytochrome P450 2C19 (Homo sapiens) (P33261 whole entry, looked up): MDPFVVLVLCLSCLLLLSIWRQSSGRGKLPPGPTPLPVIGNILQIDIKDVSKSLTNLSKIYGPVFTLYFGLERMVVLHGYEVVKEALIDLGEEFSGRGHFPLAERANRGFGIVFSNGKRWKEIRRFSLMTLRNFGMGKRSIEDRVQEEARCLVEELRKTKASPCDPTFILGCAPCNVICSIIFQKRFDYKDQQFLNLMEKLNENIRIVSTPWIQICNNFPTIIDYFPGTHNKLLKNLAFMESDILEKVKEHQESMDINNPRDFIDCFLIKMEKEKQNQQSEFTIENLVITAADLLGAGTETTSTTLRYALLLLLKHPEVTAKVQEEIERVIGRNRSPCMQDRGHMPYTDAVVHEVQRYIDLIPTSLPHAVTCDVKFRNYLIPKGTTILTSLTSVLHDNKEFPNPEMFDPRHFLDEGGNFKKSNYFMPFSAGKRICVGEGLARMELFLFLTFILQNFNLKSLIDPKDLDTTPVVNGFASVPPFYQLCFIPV
Chain of Nuclear receptor subfamily 1 group I member 2 (Rattus norvegicus) (Q9R1A7 whole entry, looked up): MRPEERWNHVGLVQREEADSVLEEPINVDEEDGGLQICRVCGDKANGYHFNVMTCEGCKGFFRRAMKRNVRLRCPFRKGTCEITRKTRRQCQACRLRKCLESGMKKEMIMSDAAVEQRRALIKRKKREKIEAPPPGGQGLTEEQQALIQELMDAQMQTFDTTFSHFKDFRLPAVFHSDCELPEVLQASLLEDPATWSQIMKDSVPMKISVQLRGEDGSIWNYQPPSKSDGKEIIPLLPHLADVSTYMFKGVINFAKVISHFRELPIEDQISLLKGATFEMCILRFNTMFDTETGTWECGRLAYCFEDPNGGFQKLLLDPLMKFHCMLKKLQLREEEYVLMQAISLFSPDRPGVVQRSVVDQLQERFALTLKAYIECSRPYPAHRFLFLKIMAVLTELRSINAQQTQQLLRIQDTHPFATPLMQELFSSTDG

Structure (SMILES)	Potency [1]	Potency [2]	Potency [3]	Potency [4]	max activation [5] [%]	Potency [6]	Potency [7]	Potency [8]	Potency [9]	Potency [10]	activity change, negative = cytotoxicity [1]	caspase-3/7 activation [2]	activity change, negative = cytotoxicity [3]	activation [4]	activity change, negative = inhibition [9]	activity change, negative = inhibition [10]
Nc1ccc(C(=O)O)c(O)c1	inactive	inactive	inactive	inactive	-0.56	inactive	inactive	inactive	inactive	inactive	–	–	–	–	–	–
CCCCCCCCCCCCCC[N+](C)(C)Cc1ccccc1	43.9 µM (active) and 33.5 µM (active) and 17.8 mM (active)	inactive	69.6 µM (active)	inactive	-5.38	inactive	inactive	908 nM (active) and 1.1 µM (active)	64.3 µM (active) and 20 mM (active)	80.9 µM (active)	–	–	–	–	–	–
OC1CCC(C2CCCCC2)CC1 (centres undefined)	inactive	inactive	inactive	inactive	–	–	–	–	–	–	–	–	–	–	–	–
C#C[C@]1(OC(C)=O)CC[C@H]2[C@@H]3CCC4=C[C@@H](OC(C)=O)CC[C@@H]4[C@H]3CC[C@@]21C	33.5 µM (active)	inactive	inactive	29.8 µM (active)	3.89	inactive	–	inactive	21.9 µM (active)	12.3 µM (active)	–	–	–	–	–	–
CCOc1ccc2ccccc2c1C(=O)N[C@@H]1C(=O)N2[C@@H]1SC(C)(C)[C@@H]2C(=O)O	inactive	inactive	inactive	inactive	-0.231	inactive	inactive	–	inactive	inactive	–	–	–	–	–	–
CCCCC(CC)CN1CN(CC(CC)CCCC)CC(C)(N)C1 (centres undefined)	inactive	inactive	inactive	21.1 µM (active)	-2.15	inactive	inactive	309 nM (active)	inactive	inactive	–	–	–	–	–	–
O[C@@H]([C@H](O)[C@H](O)CBr)[C@H](O)CBr	inactive	inactive	inactive	inactive	-0.988	inactive	inactive	inactive	–	inactive	–	–	–	–	–	–
CC(C)NC[C@@H](O)COc1ccc(CC(N)=O)cc1	inactive	inactive	inactive	inactive	-0.64	–	inactive	–	–	–	–	–	–	–	–	–
CCCCCCCCCCCCCCCC[N+](C)(C)CC	43.4 µM (active) and 29.8 µM (active)	inactive	61.3 µM (active)	inactive	-22.3	inactive	inactive	566 nM (active) and 871 nM (active)	inactive	–	–	–	–	–	–	–
CC[N+](CC)(CC)CCOc1ccc(/C=C/c2ccccc2)cc1	inactive	inactive	inactive	inactive	-2.42	inactive	inactive	–	–	inactive	–	–	–	–	–	–
Cc1cc(C(C)(C)C)cc(C)c1CC1=NCCN1	inactive	inactive	inactive	inactive	-6.02	inactive	inactive	–	inactive	inactive	–	–	–	–	–	–
Oc1c(I)cc(Cl)c2cccnc12	27.3 µM (active) and 29.8 µM (active)	inactive	inactive	24.3 µM (active) and 23.7 µM (active)	–	–	–	–	–	–	–	–	–	–	–	–
O=C(O)c1cc(-c2ccc(F)cc2F)ccc1O	inactive	inactive	inactive	inactive	-2	inactive	inactive	inactive	inactive	24.5 µM (active)	–	–	–	–	–	–
CCc1cccc(CC)c1NC(=O)CN(CC(=O)O)CC(=O)O	inactive	inactive	inactive	inactive	-4.1	inactive	inactive	inactive	inactive	inactive	–	–	–	–	–	–
CC(CCc1ccccc1)NCC(O)c1ccc(O)c(C(N)=O)c1 (centres undefined)	43.3 µM (active)	inactive	27.3 µM (active)	17.2 µM (active)	-0.392	inactive	inactive	564 nM (active)	–	inactive	–	–	–	–	–	–
Cc1cc(-n2nc3ccc(Cl)cc3n2)c(O)c(C(C)(C)C)c1	inactive	inactive	inactive	inactive	-2.8	inactive	inactive	inactive	inactive	inactive	–	–	–	–	–	–
COC1=C(OC)C(=O)C(CCCCCCCCCCO)=C(C)C1=O	23.7 µM (active)	inactive	inactive	inactive	4.16	inactive	inactive	34700 nM (active)	4.9 µM (active)	11 µM (active)	–	–	–	–	–	–
Cc1c(F)c(N2CCNC(C)C2)cc2c1c(=O)c(C(=O)O)cn2C1CC1 (centres undefined)	inactive	inactive	inactive	inactive	-0.343	inactive	inactive	inactive	inactive	inactive	–	–	–	–	–	–
Cc1nc(-c2ccc(Cl)cc2)oc1COC(C)(C)C(=O)O	inactive	inactive	inactive	inactive	-7.31	inactive	inactive	inactive	inactive	inactive	–	–	–	–	–	–
CC(C)Cn1cnc2c(N)nc3ccccc3c21	–	–	–	–	2.02	inactive	–	–	–	–	-8.58% [at 19 µM]	0.247% [at 19 µM]	-2.64% [at 19 µM]	5.89% [at 19 µM]	10.1% [at 23.6 µM]	-3.29% [at 23.6 µM]
